Data taken from PubChem BioAssay AID2553 (Johns Hopkins Ion Channel Center, 2010).
The campaign covered roughly 310,000 compounds. About 3,300 (1.1%) were called active.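 Rule for the calls: active = B-score under library mean minus 3 SD, initial fluorescence not abnormally high, positive integrated signal ratio; inactive = the rest.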 Only a selection was taken, and actives are over-represented in it overall.

biological target: Short transient receptor potential channel 6 (Mus musculus) (UniProt Q61143); assay: mouse TRPC6 channel inhibitors, primary screen, cell-based, HEK293, membrane potential dye (AID 2553); conditions: ACh-evoked depolarization, at 10 µM; hits give low values;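 for B-score: B-score derived from integrated fluorescence ratio over the kinetic read; more negative B-score means stronger inhibition of depolarization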
Sequence (Q61143 whole entry, looked up): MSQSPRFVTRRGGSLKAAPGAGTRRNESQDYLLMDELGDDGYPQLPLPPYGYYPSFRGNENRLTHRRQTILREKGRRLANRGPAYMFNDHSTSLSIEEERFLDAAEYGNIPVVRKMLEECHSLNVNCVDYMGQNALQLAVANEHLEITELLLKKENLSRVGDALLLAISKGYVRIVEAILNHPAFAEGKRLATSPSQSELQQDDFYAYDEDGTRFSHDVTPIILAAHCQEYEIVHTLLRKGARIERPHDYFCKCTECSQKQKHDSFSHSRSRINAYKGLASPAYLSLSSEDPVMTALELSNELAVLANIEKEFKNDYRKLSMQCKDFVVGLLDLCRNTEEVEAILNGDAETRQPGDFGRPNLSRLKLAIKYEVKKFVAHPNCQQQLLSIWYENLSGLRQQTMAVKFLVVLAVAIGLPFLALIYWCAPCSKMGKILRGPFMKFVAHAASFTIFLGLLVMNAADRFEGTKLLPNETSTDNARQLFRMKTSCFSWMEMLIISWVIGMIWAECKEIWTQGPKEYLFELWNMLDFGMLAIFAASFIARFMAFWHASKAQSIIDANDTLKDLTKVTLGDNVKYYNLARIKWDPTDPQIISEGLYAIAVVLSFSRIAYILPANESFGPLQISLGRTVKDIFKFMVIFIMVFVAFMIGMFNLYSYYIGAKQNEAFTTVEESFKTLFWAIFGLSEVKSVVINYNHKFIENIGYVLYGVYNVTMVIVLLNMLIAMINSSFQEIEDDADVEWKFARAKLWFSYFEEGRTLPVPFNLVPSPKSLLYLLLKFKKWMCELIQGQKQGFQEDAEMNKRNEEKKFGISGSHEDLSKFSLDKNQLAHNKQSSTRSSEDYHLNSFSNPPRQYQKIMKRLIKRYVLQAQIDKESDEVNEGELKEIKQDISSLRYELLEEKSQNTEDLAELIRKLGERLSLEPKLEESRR

| SMILES | B-score |
| --- | --- |
| Cc1ccc(C(=O)Nc2sc(Cc3ccc4c(c3)OCO4)c(C)c2C(N)=O)cc1 | inactive |
| CN(C)c1cc(N)c2ccccc2n1 (tested in a mixture with another compound) | -9.26 (active) |
| CCOc1ccc(C2/C(=C(/O)c3ccc4c(c3)CC(C)O4)C(=O)C(=O)N2CCCn2ccnc2)cc1 (stereo not drawn) | inactive |
| CC(=O)c1c(O)cc2n(c1=O)-c1ccc(Cl)cc1C2(C)C | inactive |
| O=C(NCc1ccncc1)NC12CC3CC(CC(C3)C1)C2 | inactive |
| Cc1ccc(S(=O)(=O)C2(S(=O)(=O)c3ccc(C)cc3)CCCC2)cc1 | inactive |
| CC(C)c1cc(C(=O)N/N=C/c2ccoc2)c(O)c(C(C)C)c1 | inactive |
| CN(CC(=O)Nc1ccc(N2CCOCC2)cc1)CC(=O)Nc1ccccc1[N+](=O)[O-] | inactive |
| CCc1ccc(OCC(=O)N(Cc2ccccc2)C2CCS(=O)(=O)C2)cc1 (stereo not drawn) | -6.07 (active) |
| c1ccc2c(c1)OCCOCCOCCO2 | inactive |
| O=C(CN1CCOCC1)Nc1ccc(NC(=O)CN2CCOCC2)c(Cl)c1 | inactive |
| CC1CCN(c2ccc([N+](=O)[O-])c(SCCO)c2)CC1 | inactive |
| CCC(C)(C)NC(=O)CN(C(=O)CCC(=O)Nc1cc(C)ccn1)c1ccc2c(c1)OCCO2 | inactive |
| COc1ccc(C(C#N)Nc2ccc(C)cc2)cc1 (stereo not drawn) | inactive |
| COc1ccc(CN2C3CCCC2CC(NC(=O)c2cccc(F)c2)C3)cc1 (stereo not drawn) | inactive |
| CC(=O)NC(C)c1nc2ccccc2n1Cc1ccccc1F (stereo not drawn) | inactive |
| CC(=O)Nc1ccc(NC(=O)CN2CCCC(C)C2)c(Cl)c1 (stereo not drawn) | -5.66 (active) |
| N=c1c2c3c(sc2ncn1N)CCCC3 | inactive |
| COC(=O)C1=C(C)N(C)C(=S)NC1c1cc(OC)ccc1OC (stereo not drawn) | inactive |
| O=C(O)c1ccc(NC(=O)c2ccc(COc3ccc(Cl)cc3)o2)cc1 | -5.87 (active) |
| COc1cccc(-n2c(=S)[nH]c3c(oc4ccccc43)c2=O)c1 | inactive |
| c1ccc(C2c3[nH]c4ccccc4c3CCN2Cc2cccn2-c2cccnc2)nc1 (stereo not drawn) | -6.75 (active) |

| SMILES | B-score |
| --- | --- |
| CCOCCCNCc1cc(Br)ccc1OCC | inactive |
| CN1CCN(C(=O)c2ccc(NS(=O)(=O)c3ccccc3)cc2)CC1 | inactive |
| N#C/C(C(=S)Nc1ccccc1)=C1/NN=C(N2CCOCC2)N1c1ccccc1 | inactive |
| COc1ccc(OC)c(CNC(=O)Cn2nc(C)c3c(C)n(-c4ccc(C)cc4)nc3c2=O)c1 | inactive |
| Cc1ccc(S(=O)(=O)N2CCN(c3ccccc3)CC2)cc1C | inactive |
| O=S(=O)(NCc1ccc(Cl)cc1Cl)c1cccs1 | inactive |
| COC(=O)c1c(NC(=O)c2ccc(S(=O)(=O)N3CCOCC3)cc2)sc2c1CCN(C(C)C)C2 | -5.88 (active) |
| CCN(C(=O)Cc1c(C(=O)O)n(CC)c2ccccc12)c1ccccc1C | inactive |
| COc1ccc(NC(=S)N2N=CCC2c2ccccc2)cc1 (stereo not drawn) | inactive |
| CC(C)C(=O)N1c2ccccc2NC2=C(C(=O)CCC2)C1c1ccc(N(C)C)cc1 (stereo not drawn) | inactive |
| CC1CC(C)CN(CC(=O)N2c3ccccc3CCc3ccccc32)C1 (stereo not drawn) | inactive |
| Cc1cc(S(=O)(=O)NCC(C)C)ccc1OCC(=O)NC1CC1 | inactive |
| COc1ccc(C(=O)C2CCCN(C(=O)c3cc(C)on3)C2)cc1F (stereo not drawn) | inactive |
| O=S(=O)(Nc1nccs1)c1ccc2c(c1)OCCO2 | inactive |
| COCC(=O)Nc1cc(C(=O)OC)cc(C(=O)OC)c1 | inactive |
| CN(C)/C=C/C(=O)c1cnc2sccn2c1=O | inactive |
| CCOC(=O)N1CCN(C(=O)COc2ccc3oc4c(c3c2)CCCC4)CC1 | -5.45 (active) |
| CSCCC(NC(=O)c1ccc(=O)n(C)n1)c1nc2ccccc2[nH]1 (stereo not drawn) | -4.99 (active) |
| CCCN=C1NC(=O)C(CC(=O)NCCc2ccc(OC)c(OC)c2)S1 (stereo not drawn) | inactive |
| CC(C)NC(=O)COCc1cc(-c2ccc3c(c2)OCO3)on1 | inactive |
| CCOC(=O)c1[nH]ncc1CN1CCCC(C(=O)c2ccc(OC)cc2C)C1 (stereo not drawn) | inactive |
| Cc1ccc(OCCOc2cccc(/C=N/NC(N)=O)c2)cc1 | inactive |

| SMILES | B-score |
| --- | --- |
| CC(NCc1ccccc1OC1CCCC1)c1ccccc1 (stereo not drawn) | -8.19 (active) |
| CCN(CC)CCn1c2ccc(Cl)cc2c2nc(C)sc21 | -7.92 (active) |
| Cc1ccc(S(=O)(=O)N(Cc2ccccc2)c2ccccn2)cc1[N+](=O)[O-] | inactive |
| CCCCCOc1ccc(CSC2=NCCN2)cc1[N+](=O)[O-] | -7.13 (active) |
| COc1cc(/C=C/C(=O)N2c3ccccc3Sc3ccc(C(F)(F)F)cc32)cc(OC)c1OC | inactive |
| CN1CC(c2ccccc2)C2(COc3ccccc3C2=O)C12C(=O)Nc1ccccc12 (stereo not drawn) | inactive |
| COc1ccc(OCc2cc(C(=O)N3CCCC3)no2)c2ccccc12 | inactive |
| Clc1ccc(-n2nnnc2-c2cnc(-c3ccccn3)nc2-c2cccs2)cc1 | -6.02 (active) |
| COc1ccc([C@@H]2[C@@H]3C(=O)N(C(C)(C)C)C(=O)[C@@H]3[C@]3(Cc4ccccc4)C(=O)N(c4cccc(Br)c4)C(=O)N23)cc1 | inactive |
| CCCCNC(=O)C1CCC(CNS(=O)(=O)c2ccc(NC(C)=O)cc2)CC1 (stereo not drawn) | inactive |
| Cc1c(-c2ccccc2)n[nH]c1C(=O)N=Nc1c(O)[nH]c2ccccc12 | inactive |
| COC(=O)c1cccc(N(C(=O)c2ccco2)C(C(=O)NC2CCCC2)c2ccco2)c1 (stereo not drawn) | inactive |
| COCC(C)NCc1cc(Br)ccc1OC (stereo not drawn) | inactive |
| CC(C)(C)c1cc(CN2CCN(CCC#N)CC2)cc(C(C)(C)C)c1O | inactive |
| O=C(CN1C(=O)S/C(=C\c2ccccc2F)C1=O)NCCCn1ccnc1 | inactive |
| CC1CCC(NS(=O)(=O)c2ccc3c(c2)CC(=O)N3)CC1 (stereo not drawn) | inactive |
| COc1cc(C2C(C(=O)c3cccs3)=C(O)C(=O)N2CCN2CCOCC2)ccc1OCCC(C)C (stereo not drawn) | inactive |
| O=C1CC(c2ccccc2)=NN1c1ccc([N+](=O)[O-])cc1 | -8.01 (active) |
| CCC(C)(C)c1ccc(OCC(=O)N(C)C)c(C(C)(C)CC)c1 | inactive |
| C=CCSC(CC)(CC)C(N)=O | inactive |
| CN(C)CCCN(C(=O)c1ccc(S(=O)(=O)N2CCCCCC2)cc1)c1nc2cc3c(cc2s1)OCCO3 | inactive |
| COc1cc([N+](=O)[O-])cc([N+](=O)[O-])c1NC(=O)N1CCOCC1 | inactive |

| SMILES | B-score |
| --- | --- |
| c1ccc(-c2cnc(CN3CCN(c4ccccc4)CC3)o2)cc1 | inactive |
| O=C(NCc1ccc(Cl)cc1)NCc1ccc(Cl)cc1 | inactive |
| CCc1nc(NCCO)c(C#N)c2c1CCCC2 | inactive |
| COCc1ccc(CN2CCC(Oc3ccc(C(=O)NCc4ccccn4)cc3)CC2)o1 | inactive |
| COc1cc2c(cc1OC)C(c1cccc([N+](=O)[O-])c1)=NCC2 | inactive |
| Cc1ccc(NC(=O)CCOc2ccccc2)cc1S(=O)(=O)Nc1ccccc1Cl | inactive |
| Cc1ccn(CC(=O)N2N=C(C(F)F)CC2(O)C(F)F)n1 (stereo not drawn) | inactive |
| N=c1c2c3c(sc2ncn1CCCN1CCOCC1)CCCCC3 | -5.61 (active) |
| CCc1ccc(NC(=O)Cn2nc(C)c([N+](=O)[O-])c2C)cc1 | inactive |
| CCn1cc(C(=O)OCC(=O)Nc2cccc(C)c2)c(=O)c2ccc(C)nc21 | inactive |
| CN1CCN(S(=O)(=O)c2cccc(C(=O)N3CCc4ccccc43)c2)CC1 | inactive |
| Cc1ccccc1C(OCCN(C)C)C1CCCCC1 (stereo not drawn) | inactive |
| COC(=O)c1ccccc1NC(=O)C1(S(=O)(=O)c2ccc(Cl)cc2)CC1 | inactive |
| CCC(C)NCCOCCOc1ccc(Br)cc1C (stereo not drawn) | -5.27 (active) |
| Cc1c(CCO)sc[n+]1CC(=O)OC12CC3CC(CC(C3)C1)C2 | inactive |
| CCOC(=O)c1c(/N=C/c2cc(C)ccc2O)sc2c1CCC2 | inactive |
| O=C(NCCc1c[nH]c2ccccc12)C1CCN(Cc2ccc(Br)cc2)CC1 | -5.11 (active) |
| COc1ccc(CCn2c(=N)c(C(=O)NCC3CCCO3)cc3c(=O)n4cccc(C)c4nc32)cc1OC (stereo not drawn) | inactive |
| CCc1ccc(NC(=O)CS(=O)CC(=O)N2CCN(c3ccccc3F)CC2)cc1 (stereo not drawn) | inactive |
| Cn1cnnc1Sc1ccc(CN2CCN(C3CCCC3)C(CCO)C2)o1 (stereo not drawn) | inactive |
| CCN1CCN(C(C(=O)NC2CCCC2)c2cc3c(cc2[N+](=O)[O-])OCO3)CC1 (stereo not drawn) | inactive |
| CCOc1ccc(N2CC(C(=O)NCc3ccccn3)CC2=O)cc1 (stereo not drawn) | inactive |

| SMILES | B-score |
| --- | --- |
| CCN1C(=S)N[C@@H](CCc2ccccc2)[C@H](C(=O)OC)[C@H]1C | inactive |
| Cc1ccc(-c2cc(C(=O)NC3CCN(Cc4ccccc4)CC3)c3ccccc3n2)cc1 | inactive |
| O=C(COc1ccccc1)Nc1ccc(N2CCN(C(=O)c3cccs3)CC2)cc1 | inactive |
| O=C(CCCN1C(=O)c2cccc3cccc(c23)C1=O)N1CCN(Cc2ccc3c(c2)OCO3)CC1 | -6.03 (active) |
| COC(=O)Cn1c2ccc(C)cc2c2nc(C)sc21 | inactive |
| COc1ccc(CNC(=O)CN2CCC(n3nnc4cc(F)ccc43)CC2)cc1 | inactive |
| Cc1ccc(NC(=S)N(CCCN2CCC(C)CC2)Cc2ccco2)cc1 | inactive |
| COC(=O)c1ccccc1NC(=O)C1CC(=O)N(c2ccc(OC)cc2)C1 (stereo not drawn) | inactive |
| O=C(Nc1cccc(Cl)c1N1CCOCC1)c1cccnc1 | inactive |
| CCOc1ccc(/C(O)=C2/C(=O)C(=O)N(Cc3cccnc3)C2c2ccc(N(C)C)cc2)c(C)c1 (stereo not drawn) | -6.27 (active) |
| O=C(CCN1CCCO1)N1CCCC(N2CCN(c3cccc(C(F)(F)F)c3)CC2)C1 (stereo not drawn) | inactive |
| CC(C)(C)Nc1nc(-c2ccccn2)nc2ccccc12 | -6.28 (active) |
| CCOc1cc(-c2conc2N)cc(OCC)c1OCC | inactive |
| CCc1ccc2nc(N(CCCN(C)C)C(=O)c3ccc4c(c3)OCCO4)sc2c1 | -6.22 (active) |
| CCc1nnc(NC(=O)CSc2nnnn2-c2cccc(C(C)=O)c2)s1 | inactive |
| Nc1c(N(CCO)C(=O)C2CCCCC2)c(=O)[nH]c(=O)n1Cc1ccccc1 | inactive |
| Cc1cc(Nc2ccc(N3CCOCC3)cc2)c2cccc(C)c2n1 | -7.55 (active) |
| S=C(Nc1ccc(Cl)cc1Cl)N1CCCC1 | inactive |
| O=C(CSc1nnnn1C1CCCC1)N1CCCCC1 | inactive |
| CC1=NN(c2ccccc2)C(=O)C1C(=O)c1ccc([N+](=O)[O-])cc1 (stereo not drawn) | inactive |
